Reference: PubChem BioAssay AID1903 (Southern Research Specialized Biocontainment Screening …, 2009)
Several values for one entry are separate records, joined by “and”; a condition that tells them apart may be missing. Equal values may be shown once. Among all 310,000 compounds or so, about 1,200 (0.39%) were called active. How the calls were made is not given here. Only a sample is shown. Results with a measured potency or affinity are listed apart.

These compounds were tested against Large T antigen (Simian virus 40) (UniProt P03070) (assay: SV40 large T antigen inhibitors, biochemical (AID 1903)). Details: SV40 large T antigen ATPase/helicase inhibition assay; at 20 µM; hits give high values.
Large T antigen (Simian virus 40), sequence (P03070 whole entry, looked up): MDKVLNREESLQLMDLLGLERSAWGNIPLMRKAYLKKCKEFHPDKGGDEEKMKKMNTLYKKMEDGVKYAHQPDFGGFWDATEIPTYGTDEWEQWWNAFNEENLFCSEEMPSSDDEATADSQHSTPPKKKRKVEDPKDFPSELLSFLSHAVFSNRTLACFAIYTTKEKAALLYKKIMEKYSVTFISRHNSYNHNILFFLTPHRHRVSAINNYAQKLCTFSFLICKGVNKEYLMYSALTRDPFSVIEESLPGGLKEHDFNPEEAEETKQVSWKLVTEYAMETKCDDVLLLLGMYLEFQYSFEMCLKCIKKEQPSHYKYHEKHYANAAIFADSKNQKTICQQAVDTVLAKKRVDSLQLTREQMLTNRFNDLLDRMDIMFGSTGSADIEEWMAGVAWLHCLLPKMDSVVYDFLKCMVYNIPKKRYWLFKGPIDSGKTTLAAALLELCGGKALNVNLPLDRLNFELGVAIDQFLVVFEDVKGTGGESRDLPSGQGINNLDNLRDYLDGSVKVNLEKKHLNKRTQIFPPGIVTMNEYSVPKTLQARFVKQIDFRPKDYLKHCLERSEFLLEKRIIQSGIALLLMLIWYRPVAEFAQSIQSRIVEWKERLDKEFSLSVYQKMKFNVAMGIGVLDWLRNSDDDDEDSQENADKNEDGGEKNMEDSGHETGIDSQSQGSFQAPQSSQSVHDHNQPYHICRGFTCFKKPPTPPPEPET

inhibition, inactive:
O=C1c2ccccc2S(=O)(=O)N1CCOc1ccc(F)cc1 6.69%
CCOc1ccc(CCNC(=O)COC(=O)C2=NNC(=O)CC2)cc1OCC 12.5%
COc1ccc2c(c1)C1CC(C)(NC(=O)C1S(=O)(=O)c1ccc(F)cc1)O2 (stereo not given) 22.9%
CCOC(=O)c1ccccc1NC(=O)c1cccc2c1C(=O)N(C1CCN(C(=O)OCC)CC1)C2 5.81% and 1.24%
CC[N+](C)(C)CCN(Cc1ccc(Cl)cc1)c1ccccn1 19.1%
COc1ccc(CN(CCN(C)C)c2ccccn2)cc1 11.2% and 4.35%
O=c1[nH]cc(N(CCO)CCO)c(=O)[nH]1 15.6%
O=C(/C=C/c1ccccc1)OCC(=O)N1CCN(c2ccccc2)CC1 8.9%
Cc1onc(C(=O)NCc2cccs2)c1[N+](=O)[O-] -0.94%
NC1=NC(=O)CC(C(=O)NCCc2ccccc2)S1 (stereo not given) 13.9%
C/C(Nc1ccc(Cl)cc1)=C(/C#N)C(N)=O -6.59%
N#CC(C(=O)Nc1ccc(Cl)cc1)=C1Nc2ccccc2N1 -0.845%
CCc1cc(C(=O)c2ccccc2OC)c(N)s1 12.7%
COC(=O)/C=C/c1ccc2c(c1)OCO2 -5.42%
CCCCOC(=O)/C=C/c1ccc(OC(=O)OC)c(OC(=O)OC)c1 15.3%
CCOc1ccc(NC(=S)N(Cc2ccc(Cl)cc2)Cc2ccco2)cc1 2.54%
O=C(CS(=O)(=O)Cc1ccccc1)N1CCc2ccccc2C1 9.06%
O=C(CN1C(=O)S/C(=C\c2ccc(O)cc2)C1=O)c1ccccc1 16.6%
O=C1/C(=C\c2ccc(O)cc2)SC(=S)N1Cc1ccccc1 7.6%
O=C1N=C(N2CCN(c3ccccc3)CC2)S/C1=C\c1ccco1 31.4%
CCCSC1=N/C(=C\C=C\c2ccco2)C(=O)S1 73%
O=C1N=C(N2CCN(c3ccccc3)CC2)S/C1=C/c1ccco1 12.4%
Cc1ccc(N=C2NC(=O)/C(=C/C=C/c3ccco3)S2)cc1 21.2%
NN1C(=O)/C(=C\c2ccco2)SC1=S 45.2%
O=C1N=C(N2CCCC2C(=O)O)S/C1=C\c1ccco1 (stereo not given) 3.04%
COc1ccccc1-c1noc(CCCC(=O)NC2CCCCC2)n1 29.8%
Cc1cc(C=O)c(C)n1-c1ccc(N2CCOCC2)c([N+](=O)[O-])c1 5.88%
O=C(COC(=O)c1nc(Cl)ccc1Cl)NCCc1ccccc1 -0.66%
CCc1ccc(/C=C2/Sc3ccccc3N(CC(=O)NCC3CCCO3)C2=O)cc1 (stereo not given) 3.57%
Cc1ccc(NC(=O)N2CCC(C(=O)c3ccc(F)cc3)CC2)cc1 3.7%
CCOC(=O)Cn1c(=NC(=O)CN2C(=O)CCC2=O)sc2cc(S(N)(=O)=O)ccc21 11.6%
COc1ccc(C(CNc2ccc(S(=O)(=O)N3CCCC3)cc2[N+](=O)[O-])N2CCCC2)cc1 (stereo not given) 0.85%
O=C(C1CCCN(Cc2ccccc2F)C1)N1CCCC1 (stereo not given) -1.92%
CC1CN(c2nc3c(c(=O)n(C)c(=O)n3C)n2Cc2c(Cl)cccc2Cl)CC(C)O1 (stereo not given) -0.38%
CN(C)S(=O)(=O)c1cccc(NC(=O)COC(=O)COc2ccccc2[N+](=O)[O-])c1 8.43%
CC(=O)C1=C(C)Nc2ncnn2C1c1cccc(Br)c1 (stereo not given) 4.82%
Cn1c(C(=O)NCCOc2ccccc2Cl)cc(=O)n(C)c1=O 3.15%
CC(C)(O)[C@H]1Cc2cc3ccc(=O)oc3cc2O1 -9.56%
COc1cc2c(cc1/C=C/C(=O)O)OC(C)C2 (stereo not given) -5.46%
CCCc1ccc(S(=O)(=O)N/N=C\c2ccc3c(c2)OCO3)cc1 10.3%
Cc1ccc(S(=O)(=O)NCC(=O)Nc2cccc([N+](=O)[O-])c2)cc1 1.03%
Cc1onc(-c2c(Cl)cccc2Cl)c1/C(N)=N/OC(=O)C(C)(C)C 7.65%
CC[C@H](C)/C=C(C)/C=C/C1=CC2=CC(=O)[C@]3(C)OC(=O)[C@@H](C(C)=O)[C@@H]3C2=CO1 18%
CCC(C)/C=C/C1=CC2=C(Cl)C(=O)C3(C)OC(=O)C(C(=O)C(C)C(C)O)C3C2=CO1 (stereo not given) 12.9%
COC(=O)CCC(=O)OC1(C)C(=O)C2=COC(c3ccc(OC)cc3)=CC2=C(Br)C1=O (stereo not given) 50.8%
O=C(CSc1nc(-c2ccccc2)c(-c2ccccc2)o1)N1CCOCC1 4.01%
O=C(CNC(=O)c1ccc(Cl)cc1Cl)OCc1nnc(-c2ccccc2)o1 15.1%
CC1(C)CC(=O)c2sc(NC(=O)C3COc4ccccc4O3)nc2C1 (stereo not given) 4.75%
O=C(C1CCN(S(=O)(=O)c2cccs2)CC1)N1CCCCC1 13.9%
Cc1cc(C)c2c(CN3CCN(C)CC3)cc(=O)oc2c1 -0.86%
Cc1cc(C)c2c(CN3CCCCC3)cc(=O)oc2c1 20.4%
COC1CCN(C(=O)CC2C(=O)NCCN2CC(C)(C)C)CC1 (stereo not given) -3.7%
O=C(CC12CC3CC(CC(C3)C1)C2)Nc1nncs1 12.5%
COc1ccc(NC(=O)CCc2c(C)nc3nc(C)nn3c2C)cc1 -3.06%
O=C(c1cc2ccccc2oc1=O)N1CCN(S(=O)(=O)c2ccccc2)CC1 18.2%
O=C1NC(=S)N/C1=C/c1cc2c(cc1[N+](=O)[O-])OCO2 3%
O=C1NN(c2ccccc2)C(=O)/C1=C\c1ccc2c(c1)OCO2 18%
O=C(CCN1C(=O)/C(=C/C=C/c2ccccc2)SC1=S)Nc1nc2ccccc2s1 9.79%
Cc1ccccc1NC(=O)c1ccc2c(c1)CCN2S(C)(=O)=O 11.3%
CCC(C)n1c(SCC(=O)/C(C#N)=C(\C)N)nc2ccccc2c1=O (stereo not given) 7.34%
